Test results published in PubChem BioAssay (Tox21).
Several values for one entry are separate records, joined by “and”; a condition that tells them apart may be missing. Identical values can stand only once. Records with an inconclusive call do not appear. Entries that show only a call come without a potency. Some compounds were tested as several samples or in several runs, with calls that do not always agree. Activity calls are given as the source filed them. Unless noted, calls follow the shape of the dose curve; as a rule, active = well fitted curve in the direction sought with a large enough effect in the repeat runs; inconclusive = weak or mixed curves; inactive = no such curve, though single readings can be large; an effect the other way counts as inactive or inconclusive.

Key:
[1] = A CellTox Green Cytotoxicity Assay to monitor cytotoxicity in HepG2 cells - 8 hour (AID 1224890); also: nearly all actives have a fitted effect of over 45% in size; also: potency is read from the fitted curve at half-maximal effect
How it was run: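 Fluorescent DNA-binding dye, 600 HepG2 cells/well, 5 h preincubation then compound in DMSO; same plates read at 0–40 h, 37 C.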

[2] = qHTS assay to identify small molecule antagonists of the estrogen receptor alpha (ER-alpha) signaling pathway using the BG1 cell line in the presence of 0.1 nM 17-beta-estradiol - cell viability counter screen (AID 1259241); also: nearly all actives have a fitted effect of over 40% in size; also: potency is read from the fitted curve at half-maximal effect
How it was run: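 Following 5 days in phenol red-free medium with charcoal-stripped serum, VM7Luc4E2 cells received test compounds alongside 0.1 nM 17beta-estradiol (final) at 37C for 22 hr. Live cells were then quantified via protease-substrate fluorescence.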

[3] = qHTS assay to identify small molecule antagonists of the androgen receptor (AR) signaling pathway using the MDA cell line in the presence of 0.5 nM R1881 - cell viability counter screen (AID 1259242); also: nearly all actives have a fitted effect of over 45% in size
How it was run: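 Human breast carcinoma MDA-kb2 cells, cultured without CO2, receive compounds alongside 0.5 nM (final) R1881 agonist. After 16 hr at 37C, viability is taken as live-cell protease signal.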

[4] = qHTS assay to identify small molecule phospholipidosis (PLD) inducers (AID 1259344; active = well fitted curve in the direction sought with a large enough effect; an effect the other way counts as inactive or inconclusive)
How it was run: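 Image-based: LipidTOX Red pit count/intensity per well and per cell; HepG2, 24 h compound at 37 C, PFA fixation, Hoechst counterstain.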

[5] = qHTS assay to identify small molecule HDAC inhibitors (AID 1259364); also: potency is read from the fitted curve at half-maximal effect;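 also: wild-type HCT-116 cells with endogenous class I/II HDAC activity; nearly all actives have a fitted effect of over 45% in size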
How it was run: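 After a 2 hr compound incubation (37C, 5% CO2), HCT-116 cells seeded at 1,500/well the day before received HDAC-Glo reagent; signal read as luminescence after 30 min at room temperature.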

[6] = qHTS assay to identify small molecule HDAC inhibitors - cell viability counter screen (AID 1259365); also: series mostly up to about 92 µM; nearly all actives have a fitted effect of over 50% in size
How it was run: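 HCT-116 wild-type, overnight attachment; 2hr drug exposure, 37C; CellTiter-Glo luminescent ATP readout after 30min RT.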

[7] = qHTS assay to identify small molecule agonists of the sonic hedgehog signaling (Shh) pathway - cell viability counter screen (AID 1259366); also: nearly all actives have a fitted effect of over 50% in size
How it was run: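 Compounds in DMSO were pin-transferred onto 3T3 Gli1-Luc cells that had settled 4hr; plates then stood 24hr at 37C and 5% CO2. One hour before the end, CellTiter-Fluor was added and fluorescence recorded.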

[8] = qHTS assay to identify small molecule antagonists of the sonic hedgehog signaling (Shh) pathway - cell viability counter screen (AID 1259367); also: nearly all actives have a fitted effect of over 55% in size; also: potency is read from the fitted curve at half-maximal effect
How it was run: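 Tox21 library chemicals were tested on a Gli1-Luc NIH/3T3 clone (2,000 cells/well) stimulated by conditioned medium; viability was quantified as fluorescence from CellTiter-Fluor reagent added at 23 hr.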

[9] = qHTS assay to identify small molecule agonists of the sonic hedgehog signaling (Shh) pathway (AID 1259368; calls by dose curve;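 also: NIH/3T3-derived 3T3Gli1-Luc cells carrying a stable Gli1-driven firefly luciferase reporter; series mostly up to about 92 µM; nearly all actives have a fitted effect of over 15% in size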)
How it was run: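 Stable NIH/3T3 Gli1-Luc reporter clone; 24 hr cpd exposure after a 4 hr settling period; luminescence endpoint.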

[10] = qHTS assay to identify small molecule antagonists of the sonic hedgehog signaling (Shh) pathway (AID 1259369; calls by dose curve; also: nearly all actives have a fitted effect of over 45% in size; also: potency is read from the fitted curve at half-maximal effect)
How it was run: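 Gli1 transcriptional reporter (firefly Luc) in NIH/3T3 background, conditioned-medium activated. 24hr exposure, luminescence endpoint.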

[11] = qHTS assay to identify small molecule agonists of the androgen receptor (AR) signaling pathway in the presence of an antagonist - cell viability counter screen (AID 1259379); also: nearly all actives have a fitted effect of over 25% in size; also: potency is read from the fitted curve at half-maximal effect
How it was run: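 Counter screen for cell viability run in parallel with the AR agonist-mode luciferase assay. MDA-kb2 cells were co-treated with nilutamide (3.0uM final) and compounds, then incubated 16 hr at 37C, and CellTiter-Fluor fluorescence was measured.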

[12] = qHTS assay to identify small molecule agonists of the estrogen receptor beta (ER-beta) signaling pathway - cell viability counter screen (AID 1259380); also: nearly all actives have a fitted effect of over 30% in size; also: potency is read from the fitted curve at half-maximal effect
How it was run: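 In this qHTS counter screen, HEK293T cells carrying an ER-beta/UAS beta-lactamase reporter, grown in 2% charcoal-stripped FBS, received compound for 16 hr; ATP-based CellTiter-Glo luminescence was then read after 30 min at room temperature.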

[13] = qHTS assay to identify small molecule antagonists of the estrogen receptor beta (ER-beta) signaling pathway - cell viability counter screen (AID 1259382); also: nearly all actives have a fitted effect of over 55% in size; also: potency is read from the fitted curve at half-maximal effect
How it was run: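 HEK293T ER-beta-UAS-bla, 2% charcoal-stripped FBS; compounds + 1nM E2 16 hr 37C; CellTiter-Glo luminescence, 30 min RT.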

[14] = qHTS assay to identify small molecule agonists or antagonists of the thyroid stimulating hormone receptor (TSHR) signaling pathway - wild type cell line counter screen (AID 1259384; calls by dose curve)
How it was run: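 Wild-type Hek293 cells, 800/well, 18 h at 37C, then compound with Ro20-1724 for 30 min RT. cAMP by HTRF (cAMP-d2/anti-cAMP cryptate), 1 h RT, fluorescence read. 15 concentrations, triplicates.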

[15] = molecular target: Estrogen receptor (Homo sapiens) (UniProt P03372); experiment: qHTS assay to identify small molecule antagonists of the estrogen receptor alpha (ER-alpha) signaling pathway using the BG1 cell line in the presence of 0.1 nM 17-beta-estradiol (AID 1259244); also: nearly all actives have a fitted effect of over 50% in size; also: potency is read from the fitted curve at half-maximal effect
Estrogen receptor (Homo sapiens), sequence (P03372 whole entry, looked up): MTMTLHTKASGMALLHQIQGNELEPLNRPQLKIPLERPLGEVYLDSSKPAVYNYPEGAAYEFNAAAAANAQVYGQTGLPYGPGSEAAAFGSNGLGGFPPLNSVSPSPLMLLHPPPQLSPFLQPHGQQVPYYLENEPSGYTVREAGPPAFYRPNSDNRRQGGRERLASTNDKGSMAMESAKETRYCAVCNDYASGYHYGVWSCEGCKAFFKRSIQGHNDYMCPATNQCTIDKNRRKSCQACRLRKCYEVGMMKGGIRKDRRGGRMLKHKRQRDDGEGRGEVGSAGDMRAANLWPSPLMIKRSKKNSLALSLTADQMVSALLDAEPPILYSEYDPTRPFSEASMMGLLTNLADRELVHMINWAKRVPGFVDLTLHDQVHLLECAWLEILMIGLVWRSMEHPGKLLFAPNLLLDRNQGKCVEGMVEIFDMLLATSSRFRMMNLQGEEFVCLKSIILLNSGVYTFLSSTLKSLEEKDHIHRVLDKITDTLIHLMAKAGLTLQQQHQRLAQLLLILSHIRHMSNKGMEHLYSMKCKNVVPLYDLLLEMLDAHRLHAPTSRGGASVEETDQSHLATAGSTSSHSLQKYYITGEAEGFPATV
How it was run: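 Seeding of stripped-serum-adapted VM7Luc4E2 cells, 24 h attachment, compound transfer, then 0.1 nM final 17beta-estradiol; after 22 h incubation, ONE-Glo reagent and luminescence reading.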

[16] = molecular target: Estrogen receptor (Homo sapiens) (UniProt P03372); experiment: qHTS assay to identify small molecule agonists of the estrogen receptor alpha (ER-alpha) signaling pathway in the presence of an antagonist (AID 1259383; calls by dose curve; also: top concentration of the series differs between compounds; nearly all actives have a fitted effect of over 15% in size)
How it was run: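 ER-alpha agonism measured under antagonist challenge: 10.0nM ICI-182,780 (final) plus compound, 15 concentrations, 22hr, VM7Luc4E2 ERE-luciferase cells. Read by luminescence.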

[17] = molecular target: Estrogen receptor beta (Homo sapiens) (UniProt Q92731); experiment: qHTS assay to identify small molecule agonists of the estrogen receptor beta (ER-beta) signaling pathway (AID 1259377; active = well fitted activation curve with a large enough effect in the signal ratio in the repeat runs, not every such curve was filed as active; the % refers to the signal ratio)
Estrogen receptor beta (Homo sapiens), sequence (Q92731 whole entry, looked up): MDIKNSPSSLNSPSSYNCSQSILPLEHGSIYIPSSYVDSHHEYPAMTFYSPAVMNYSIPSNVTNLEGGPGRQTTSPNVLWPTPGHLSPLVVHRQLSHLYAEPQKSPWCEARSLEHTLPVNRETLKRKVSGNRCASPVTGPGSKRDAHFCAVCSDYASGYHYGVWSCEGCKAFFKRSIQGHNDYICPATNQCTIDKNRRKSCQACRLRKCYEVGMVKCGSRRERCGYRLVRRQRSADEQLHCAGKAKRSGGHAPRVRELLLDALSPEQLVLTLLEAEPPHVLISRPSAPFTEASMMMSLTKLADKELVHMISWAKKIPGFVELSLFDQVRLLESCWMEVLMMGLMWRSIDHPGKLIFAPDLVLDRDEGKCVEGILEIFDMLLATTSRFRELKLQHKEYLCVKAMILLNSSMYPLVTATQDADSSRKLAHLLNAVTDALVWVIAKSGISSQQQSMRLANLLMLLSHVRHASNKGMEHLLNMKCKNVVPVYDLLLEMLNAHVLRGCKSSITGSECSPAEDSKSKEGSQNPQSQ
How it was run: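 qHTS in ER-beta-UAS-bla HEK293T cells: 6 hr settling, then 16 hr compound at 37C, then LiveBLAzer substrate 2 h at RT before fluorescence reading.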

[18] = molecular target: Estrogen receptor beta (Homo sapiens) (UniProt Q92731); experiment: qHTS assay to identify small molecule antagonists of the estrogen receptor beta (ER-beta) signaling pathway (AID 1259378; active = well fitted inhibition curve with a large enough effect in the signal ratio in the repeat runs, not every such curve was filed as active; the % refers to the signal ratio; also: potency is read from the fitted curve at half-maximal effect)
How it was run: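 ER-beta-UAS-bla HEK293T cells in 2% charcoal-stripped FBS medium treated with compound plus 1nM final 17-beta-estradiol for 16 hr at 37C. Beta-lactamase reporter read by FRET substrate fluorescence after 2 hours at room temperature.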

[19] = molecular target: Androgen receptor (Homo sapiens) (UniProt P10275); experiment: qHTS assay to identify small molecule antagonists of the androgen receptor (AR) signaling pathway using the MDA cell line in the presence of 0.5 nM R1881 (AID 1259243); also: nearly all actives have a fitted effect of over 50% in size
Androgen receptor (Homo sapiens), sequence (P10275 whole entry, looked up): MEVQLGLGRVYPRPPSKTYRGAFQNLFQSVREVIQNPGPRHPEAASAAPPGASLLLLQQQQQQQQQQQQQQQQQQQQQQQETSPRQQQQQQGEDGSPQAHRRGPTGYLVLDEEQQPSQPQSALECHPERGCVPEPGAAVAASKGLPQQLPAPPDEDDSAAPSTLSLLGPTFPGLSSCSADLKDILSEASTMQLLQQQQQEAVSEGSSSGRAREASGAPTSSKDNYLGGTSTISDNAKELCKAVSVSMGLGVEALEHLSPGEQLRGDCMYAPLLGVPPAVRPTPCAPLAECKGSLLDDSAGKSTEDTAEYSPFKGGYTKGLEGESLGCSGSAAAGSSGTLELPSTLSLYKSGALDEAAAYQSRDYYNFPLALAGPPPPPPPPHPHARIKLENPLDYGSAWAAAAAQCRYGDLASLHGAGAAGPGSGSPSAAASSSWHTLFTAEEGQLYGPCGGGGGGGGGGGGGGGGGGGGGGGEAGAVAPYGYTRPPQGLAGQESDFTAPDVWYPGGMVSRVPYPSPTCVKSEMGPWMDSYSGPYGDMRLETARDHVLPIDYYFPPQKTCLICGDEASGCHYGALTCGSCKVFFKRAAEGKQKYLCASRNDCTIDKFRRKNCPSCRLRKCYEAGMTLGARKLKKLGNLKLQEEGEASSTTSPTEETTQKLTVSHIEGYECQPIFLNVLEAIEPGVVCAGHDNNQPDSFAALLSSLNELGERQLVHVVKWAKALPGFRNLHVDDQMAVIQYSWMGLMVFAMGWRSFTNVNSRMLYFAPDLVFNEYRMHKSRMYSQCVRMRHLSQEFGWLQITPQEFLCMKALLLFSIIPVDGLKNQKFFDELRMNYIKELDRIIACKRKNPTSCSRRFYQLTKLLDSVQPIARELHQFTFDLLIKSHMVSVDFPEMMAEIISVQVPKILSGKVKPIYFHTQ
How it was run: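 Cells: MDA-kb2 (MMTV-luc). Stimulus: 0.5 nM R1881. Time: 16 hr, 37C, no CO2. Detection: ONE-Glo luminescence after 30 min at RT.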

[20] = molecular target: Androgen receptor (Homo sapiens) (UniProt P10275); experiment: qHTS assay to identify small molecule agonists of the androgen receptor (AR) signaling pathway in the presence of an antagonist (AID 1259381; calls by dose curve; also: nearly all actives have a fitted effect of over 15% in size)
How it was run: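 AR antagonist background: nilutamide 3.0uM final. Cell line: MDA-kb2, MMTV-driven luciferase, responsive to both AR and GR. Exposure 16hr, 37C, no CO2; ONE-Glo luminescence.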

Row | SMILES | Potency [1] | Potency [2] | Potency [3] | outcome [4] | Potency [5] | outcome [6] | Potency [7] | Potency [8] | outcome [9] | Potency [10] | Potency [11] | Potency [12] | Potency [13] | outcome [14] | Potency [15] | Potency [16] | Potency [17] | Potency [18] | outcome [19] | Potency [20]
1 | COC(=O)Nc1nc2ccc(Sc3ccccc3)cc2[nH]1 | inactive | inactive | inactive | inactive | inactive | inactive | inactive | 8.63 µM (active) | inactive | 1.93 µM (active) and 2.66 µM (active) | inactive | inactive | inactive | inactive |  |  |  |  |  | 
2 | CC1CC(OC(=O)c2ccccc2O)CC(C)(C)C1 (centres undefined) | inactive | inactive | inactive | inactive | inactive | inactive |  | 60.5 µM (active) and inactive | inactive | 27 µM (active) and inactive | inactive | inactive | inactive | inactive |  |  |  |  |  | 
3 | CC1(C)CC(N=C=O)CC(C)(CN=C=O)C1 (centres undefined) | inactive | inactive | inactive |  | inactive | inactive |  | inactive | inactive | inactive | inactive | inactive | inactive | inactive | inactive | inactive |  |  |  | 
4 | CC(=O)Nc1ccc(C(=O)O)cc1 | inactive |  | inactive | inactive | inactive | inactive | inactive | inactive | inactive | inactive | inactive | inactive | inactive | inactive | inactive | inactive | inactive | inactive |  | 
5 | C=C(C)C(=O)OCCC[Si](OC)(OC)OC | inactive | inactive | inactive |  | inactive | inactive |  | inactive | inactive | inactive | inactive | inactive | inactive | inactive | inactive | inactive | inactive | inactive |  | 
6 | Cc1cc(NS(=O)(=O)c2ccc(N)cc2)no1 | inactive | inactive | inactive | inactive | inactive | inactive | inactive | inactive | inactive | inactive | inactive | inactive | inactive | inactive |  |  | inactive |  |  | 
7 | CCOC(=O)/C=C\C(=O)OCC | inactive | inactive | inactive |  | inactive | inactive |  | inactive | inactive | inactive | inactive | inactive | inactive | inactive | inactive | inactive |  |  |  | 
8 | COCC(C)O (centres undefined) | inactive | inactive | inactive |  | inactive | inactive |  | inactive | inactive | inactive | inactive | inactive | inactive | inactive | inactive | inactive |  |  |  | 
9 | CCCCNC(N)=O | inactive | inactive | inactive |  | inactive | inactive | inactive | inactive | inactive | inactive | inactive | inactive | inactive |  |  |  | inactive | inactive |  | 
10 | CCCCCCCCCCCCN | inactive and 24.5 µM (active) | inactive | inactive |  | inactive | inactive |  | inactive | inactive | inactive | inactive | inactive and 30.6 µM (active) | 54.5 µM (active) and inactive | inactive |  |  |  |  |  | 
11 | O=[N+]([O-])c1cc(N(CCO)CCO)ccc1NCCO | inactive | 34.4 µM (active) |  |  |  |  | inactive | inactive | inactive | inactive | 54.4 µM (active) and 30.6 µM (active) | inactive | inactive |  |  | inactive | inactive | inactive | inactive | inactive
12 | CC(C)(C)C(=O)C1C(=O)c2ccccc2C1=O | inactive | 54.5 µM (active) | inactive |  | inactive | inactive |  | 60.5 µM (active) | inactive | 68.6 µM (active) | 60.5 µM (active) | inactive | inactive | inactive | 61.1 µM (active) | inactive | inactive |  |  | 
13 | Clc1ccc(Cl)c(Cl)c1Cl | inactive | inactive | inactive |  | inactive | inactive | inactive | inactive | inactive | inactive | inactive | inactive | inactive | inactive |  |  | inactive | inactive |  | 
14 | CC1COc2ccccc2N1C(=O)C(Cl)Cl (centres undefined) | inactive | inactive | inactive |  | inactive | inactive |  |  | inactive | 15.3 µM (active) |  | inactive | inactive | inactive |  | inactive | inactive | inactive |  | 
15 | O=C(Oc1ccccc1)c1ccc(O)cc1 | inactive | inactive | inactive |  | 21.8 µM (active) and 21.7 µM (active) | inactive | inactive | inactive | inactive | inactive | inactive | inactive | inactive | inactive |  |  |  | 48.9 µM (active) |  | 
16 | CCOC(=O)C1OC1c1ccccc1 (centres undefined) | inactive | inactive | inactive |  | 49.5 µM (active) | inactive |  | inactive | inactive | inactive | inactive |  | inactive |  |  |  |  |  |  | 
17 | O=C(O)c1ccc([N+](=O)[O-])cc1 | inactive | inactive | inactive |  | inactive | inactive |  | inactive | inactive | inactive | inactive | inactive | inactive |  |  |  | inactive | inactive |  | 
18 | C[C@@H]1O[C@@H](OC[C@H]2O[C@@H](Oc3c(-c4ccc(O)c(O)c4)oc4cc(O)cc(O)c4c3=O)[C@H](O)[C@@H](O)[C@@H]2O)[C@H](O)[C@H](O)[C@H]1O | inactive |  | inactive | inactive | inactive | inactive | inactive | inactive | inactive | inactive | inactive | inactive | inactive | inactive |  |  | inactive | inactive | inactive | inactive
